SMN2 splice enh: enhancers of SMN2 splice variant expression. AID 1458. HEK293 SMN2-luciferase splicing reporter, luminescence, 30-36 h. 2.8% of 210,000 active. Potency, µM (top dose mostly 46.1 µM), without a hit: at the highest dose activity change, positive = activation, actives largely listed as activators; also: % of control where 0% means no effect; nearly all actives have a fitted effect of over 55% in size
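qHTS luciferase splicing reporter: luminescence rises when SMN2 exon 7 is included in transfected HEK293 cells. Compound exposure lasted 30-36 h at 37C, with 4.5 mM final sodium butyrate as control, followed by a ONE-Glo read.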
Rab9 promoter act: activators of Rab9 promoter; Huh7 Rab9 promoter-luciferase reporter, luminescence, 24 h; Potency, µM (doses to about 9.22 µM), for inactives: at the highest dose activation, negative = inhibition, actives largely listed as activators; 2.8% of 320,000 active; also: % of control where 0% means no effect; nearly all actives have a fitted effect of over 60% in size
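Stable Rab9-luc Huh7, 1500 cells/well, 2 h settle; cmpd in DMSO, 24 h, 37 °C/5% CO2; luciferase reagent 10 min RT; luminescence.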
FLuc modulator: counter-screen for miR-21 project: firefly luciferase inhibitors or activators; P08659; Potency, µM (highest dose often 57.5 µM), for the others: at the top dose activity change, negative = inhibition, actives largely listed as inhibitors; purified FLuc, Km substrates, luminescence inhibition; 6.9% of 360,000 active; AID 588342;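 also: plate controls were vehicle for no effect and reference inhibitor for full effect; nearly all actives have a fitted effect of over 55% in size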
Target sequence (P08659 whole entry, looked up): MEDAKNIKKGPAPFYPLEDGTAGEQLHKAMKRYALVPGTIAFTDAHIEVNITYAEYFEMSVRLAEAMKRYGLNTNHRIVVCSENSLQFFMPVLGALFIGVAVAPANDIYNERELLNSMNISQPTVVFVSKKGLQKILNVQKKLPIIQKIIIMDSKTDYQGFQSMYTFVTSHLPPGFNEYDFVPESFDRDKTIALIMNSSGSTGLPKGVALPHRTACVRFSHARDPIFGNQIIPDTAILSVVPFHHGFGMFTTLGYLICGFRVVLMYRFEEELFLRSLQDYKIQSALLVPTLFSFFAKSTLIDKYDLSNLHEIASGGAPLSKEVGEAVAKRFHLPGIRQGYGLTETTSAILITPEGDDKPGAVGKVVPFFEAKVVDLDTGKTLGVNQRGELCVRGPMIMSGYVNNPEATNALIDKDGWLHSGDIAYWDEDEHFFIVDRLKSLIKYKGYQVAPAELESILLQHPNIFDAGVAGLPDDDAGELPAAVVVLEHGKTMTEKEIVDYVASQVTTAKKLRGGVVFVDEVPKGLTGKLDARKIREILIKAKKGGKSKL
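Purified P. pyralis luciferase, 10 nM final, with Km-level 10 uM D-luciferin and 10 uM ATP in 50 mM Tris acetate pH 7.5, 10 mM Mg acetate, 0.01% Tween-20, 0.05% BSA; 6-point qHTS titration about 60 µM downward; luminescence read.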
ELG1 genotox: inducers of genotoxicity in HEK293T ELG1-luciferase cells; Potency, µM (highest dose often 46 µM), for the others: at the top dose activity change, positive = activation, actives largely listed as activators; HEK293T ELG1-luciferase reporter, luminescence, 16 h; 1.3% of 330,000 active; AID 504466; also: % of control where 0% means no effect; nearly all actives have a fitted effect of over 60% in size
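HEK293T cells expressing luciferase-tagged ELG1 were treated with compound or DMSO for 16 hr at 37°C. Luciferase activity was then read after 30 min with ONE-Glo at room temperature; rising signal flags genetic stress.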
NPC1 prom act: activates the NPC1 promoter | Huh7 NPC1 promoter luciferase reporter, 24 h | Potency, µM (highest dose often 9.22 µM), without a hit: at the highest dose activation, usual class: activators | 2.4% of 320,000 active | AID 485313; also: % of control where 0% means no effect; nearly all actives have a fitted effect of over 60% in size
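In 1536-well qHTS, Huh7 cells harboring an NPC1 promoter–luciferase construct received compound for 24 h; activation was quantified by luminescence following luciferase reagent addition.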
* = called active by the depositor; ? = inconclusive; · = no result shown; [ ] = dose if it differs, or a comment. Shown are actives, neighbours in structure and some others; about 7.4% of the full set was active somewhere. Calls follow the shape of the dose curve; as a rule, active = well fitted curve in the direction sought with a large enough effect; inconclusive = small, poorly fitted or top-dose-only effect, or another doubt; inactive = no such curve, though single readings can be large; an effect the other way counts as inactive or inconclusive. Potency is read from the fitted curve at half-maximal effect.

SMILES	SMN2 splice enh	Rab9 promoter act	FLuc modulator	ELG1 genotox	NPC1 prom act
C[C@@H](C[N+](C)(C)C)OC(N)=O	-9.4%[20.6 µM]	·	·	·	·
Cc1ccc(NC(=O)Nc2ccc3snnc3c2)cc1C	0.9%	·	23.9µM*	·	·
COC(=O)c1ccc(OC)c(Cn2c(=O)n(-c3ccc(C)cc3)c(=O)c3c2cnn3C)c1	-2.3%	·	-2.8%	·	·
Cc1ccc(-c2nc(-c3cccnc3)no2)c(C)c1	15.8µM*	1.78µM*	?	5.17µM*	2µM*
O=C(c1cnn(-c2cccc(F)c2)c1)c1ccccc1O	·	-0.2%[1.84 µM]	3.79µM*	?	?
O=C(/C=C/c1ccco1)Nc1cccc(NC(=O)/C=C/c2ccco2)n1	?	3.16µM*	1.69µM*	-3.5%	?
O=C(CSc1ncnc2ccccc12)c1ccco1	·	3.16µM*	3.01µM*	?	3.16µM*
CCN(CC)CCCNC(=O)c1ccc2c(c1)NC(=O)C(CS(=O)(=O)Cc1cccc(Br)c1)N2 (stereo not given)	·	·	-5.4%	·	·
CCn1cc(Br)c(C(=O)Nc2cccc(SC)c2)n1	35.5µM*	?	23.9µM*	?	24.6%
COc1cccc(CNC(=O)CN2C(=O)CSc3ccc(S(=O)(=O)N(C)C)cc32)c1	·	·	2.6%	·	·
Cc1nc(CCNC(=O)c2cc(COc3ccc(F)cc3Cl)on2)sc1C	·	12.3%	21.3µM*	-3.7%	22.2%
CCc1cc2c(cc3c(=O)n(CC(=O)NCCc4ccc(OC)cc4OC)nc(CC)n32)s1	0.5%	·	-0.6%	·	·
COC(=O)c1cn[nH]c1NC(=S)Nc1ccccc1C	3.6%	3.55µM*	7.57µM*	?	?
COc1ccc(CNC(=O)c2sc3nc4c(c(C(F)(F)F)c3c2N)CCC4)cc1OC	-76.4%	-5.1%	21.3µM*	4.3%	-0.4%
O=C(c1cc(-c2ccc(Cl)cc2)nc2ccccc12)N1CCC1	·	-3.8%	?	-15.5%	0.2%
Cc1ccc(CNC(C)c2ccccc2)s1 (stereo not given)	-1.8%	·	1.0%	·	·
CCCCCCCCSc1nnc(-c2ccc(OC)cc2)o1	-15.4%	0.8%	0.7%	-1.2%	-2.3%
O=C(C1CCC1)N1CCCc2cc(S(=O)(=O)Nc3ccc(F)cc3)ccc21	·	·	-13.0%	·	·
O=C(Nc1ccc(Cl)c([N+](=O)[O-])c1)c1ccc2c(c1)OCCO2	·	0.891µM*	6.01µM*	?	?
CCOC(=O)c1sc(N/N=C/c2ccccc2)nc1C	12.6µM*	1.58µM*	2.69µM*	8.2µM*	2.82µM*
Cc1ccccc1C(=O)OCc1cc(=O)n2nc(C(C)C)sc2n1	·	·	16.9µM*	·	·
C/C(=N\NC(=O)c1n[nH]c2c1CCC2)c1cccs1	·	?	0.601µM*	?	?
CCOc1ccc2c(ccc(/C=C\c3cc(C)c4cccnc4c3O)[n+]2C)c1	-20.7%[9.22 µM]	·	·	·	·
O=C(Nc1ccc(F)cc1)C1CCCO1 (stereo not given)	0.0%	-14.6%	-10.7%	0.1%	-3.7%
CC(=O)Nc1ccc(SCC(=O)c2cc(C)n(Cc3cccs3)c2C)cc1	-53.3%	?	16.9µM*	?	13.1%
SMILES	SMN2 splice enh	Rab9 promoter act	FLuc modulator	ELG1 genotox	NPC1 prom act
O=C(N/N=C/c1cc(Br)c(O)c(Br)c1O)c1ccc2c(c1)OCCO2	·	-35.6%	7.57µM*	?	-31.1%
O=C(O)c1csc(Cc2ccccc2)n1	-11.3%	-5.2%	-14.0%	-1.2%	-4.0%
Cn1cccc1C(=O)N1CCC2(CCCN(Cc3ccccc3)C2)CC1	-1.9%	·	·	·	·
CC1CCN(S(=O)(=O)c2ccc3c(c2)oc(=O)n3CC(=O)N2CCCCC2)CC1	-3.3%	·	-3.7%	·	·
N#Cc1ccccc1/C=N/Nc1nc(-c2ccccc2)c2cc(Cl)ccc2n1	8.7%	-4.0%	-1.1%	15.1%	-2.8%
O=C(COC(=O)CCCNC(=O)c1ccc(Cl)cc1)Nc1ccc(Br)cc1	-0.4%	0.2%	3.38µM*	1.7%	-1.0%
CC(C)(C)c1nc2scc(-c3cccs3)c2c(=O)o1	·	14.5%	13.5µM*	-0.3%	0.4%
N/C(CS(=O)(=O)c1ccccn1)=N\OC(=O)c1ccc(Cl)cc1	·	-2.7%	-12.9%	8.8%	2.4%
c1ccc(CNc2nc(-c3cccnc3)cs2)cc1	-14.4%	15.3%	?	-8.4%	17.2%
